Among all 5,500 compounds or so, about 2,000 (36%) were called active. Roughly 18% stayed inconclusive and do not appear here. Cut-off read from the data, not from the text of the source: active = normalized growth mostly below about 0.91 (no sharp cut-off); inconclusive = no clear call, values can overlap the other calls; inactive = mostly above about 0.92. This is one part of the list.
Assay: chemical genetic growth profiling, strain panel (AID 1159580);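 note: tested at 20 µM; growth read once vehicle control cultures reached saturation at 30 °C; 1 = growth at the plate median or of vehicle wells; lower values mean less growth of the strain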
Details: growth OD

Measured: normalized growth

C[C@@H]1CC2C3CCC4=CC(=O)C=C[C@]4(C)[C@@]3(F)[C@@H](O)C[C@]2(C)[C@@]1(O)C(=O)COP(=O)(O)O (stereo partly drawn)
inactive: S. cerevisiae deletion strains, locus YJR066W, strain TOR1, hits give low values 0.95 | S. cerevisiae deletion strains, locus YJR075W, strain HOC1, hits give low values 1.02 | S. cerevisiae deletion strains, locus YKL009W, strain mrt4, hits give low values 1 | S. cerevisiae deletion strains, locus YKL068W, hits give low values 1.01 | S. cerevisiae deletion strains, locus YKL085W, strain MDH1 (second series), hits give low values 1.05 | S. cerevisiae deletion strains, locus YKL085W, strain MDH1, hits give low values 1.05 | S. cerevisiae deletion strains, locus YKL160W, strain elf1, hits give low values 0.965 | S. cerevisiae deletion strains, locus YKR001C, strain vps1, hits give low values 0.997 | S. cerevisiae deletion strains, locus YKR026C, strain gcn3, hits give low values 0.966 | S. cerevisiae deletion strains, locus YKR091W, strain srl3, hits give low values 0.982 | S. cerevisiae deletion strains, locus YLL001W, strain dnm1, hits give low values 0.931 | S. cerevisiae deletion strains, locus YLL026W, hits give low values 0.986 | S. cerevisiae deletion strains, locus YLL041C, strain sdh2, hits give low values 0.97 | S. cerevisiae deletion strains, locus YLR027C, strain aat2, hits give low values 0.975 | S. cerevisiae deletion strains, locus YLR039C, strain RIC1, hits give low values 1.02 | S. cerevisiae deletion strains, locus YLR058C, strain SHM2, hits give low values 1.01 | S. cerevisiae deletion strains, locus YLR102C, strain apc9, hits give low values 0.993 | S. cerevisiae deletion strains, locus YLR113W, strain HOG1, hits give low values 0.977 | S. cerevisiae deletion strains, locus YLR221C, strain rsa3, hits give low values 1.01 | S. cerevisiae deletion strains, locus YLR258W, strain gsy2, hits give low values 1 | S. cerevisiae deletion strains, locus YLR262C, strain YPT6 (second series), hits give low values 0.959 | S. cerevisiae deletion strains, locus YLR262C, strain YPT6, hits give low values 1.01 | S. cerevisiae deletion strains, locus YLR268W, strain sec22, hits give low values 0.996 | S. cerevisiae deletion strains, locus YLR320W, strain mms22, hits give low values 1.01 | S. cerevisiae deletion strains, locus YLR330W, strain CHS5, hits give low values 1.01 | S. cerevisiae deletion strains, locus YLR342W, strain FKS1 (second series), hits give low values 1.01 | S. cerevisiae deletion strains, locus YLR342W, strain FKS1, hits give low values 0.959 | S. cerevisiae deletion strains, locus YLR357W, strain rsc2, hits give low values 0.957 | S. cerevisiae deletion strains, locus YLR370C, strain arc18, hits give low values 0.972 | S. cerevisiae deletion strains, locus YLR371W, strain rom2, hits give low values 0.994 | S. cerevisiae deletion strains, locus YLR384C, strain iki3, hits give low values 0.959 | S. cerevisiae deletion strains, locus YLR418C, strain cdc73, hits give low values 1.01 | S. cerevisiae deletion strains, locus YML016C, strain PPZ1, hits give low values 1 | S. cerevisiae deletion strains, locus YML032C, strain rad52, hits give low values 0.991 | S. cerevisiae deletion strains, locus YML120C, strain ndi1, hits give low values 0.97 | S. cerevisiae deletion strains, locus YML124C, strain tub3, hits give low values 0.993 | S. cerevisiae deletion strains, locus YMR058W, strain fet3, hits give low values 0.978 | S. cerevisiae deletion strains, locus YMR078C, strain ctf18, hits give low values 0.987 | S. cerevisiae deletion strains, locus YMR125W, strain sto1, hits give low values 0.933 | S. cerevisiae deletion strains, locus YMR129W, hits give low values 0.987 | S. cerevisiae deletion strains, locus YMR205C, strain PFK2, hits give low values 0.981 | S. cerevisiae deletion strains, locus YMR223W, strain ubp8, hits give low values 1.01 | S. cerevisiae deletion strains, locus YMR231W, strain pep5, hits give low values 0.957 | S. cerevisiae deletion strains, locus YMR263W, strain SAP30, hits give low values 1.01 | S. cerevisiae deletion strains, locus YMR307W, strain GAS1, hits give low values 1.09 | S. cerevisiae deletion strains, locus YNL067W, strain RPL9B, hits give low values 1.01 | S. cerevisiae deletion strains, locus YNL071W, strain lat1, hits give low values 0.985 | S. cerevisiae deletion strains, locus YNL153C, strain GIM3, hits give low values 0.998 | S. cerevisiae deletion strains, locus YNL183C, strain NPR1, hits give low values 0.955 | S. cerevisiae deletion strains, locus YNL209W, strain ssb2, hits give low values 0.986 | S. cerevisiae deletion strains, locus YNL233W, strain BNI4, hits give low values 1.02 | S. cerevisiae deletion strains, locus YNL248C, strain rpa49, hits give low values 0.987 | S. cerevisiae deletion strains, locus YNL250W, strain rad50, hits give low values 0.993 | S. cerevisiae deletion strains, locus YNL271C, strain bni1, hits give low values 1.01 | S. cerevisiae deletion strains, locus YNL298W, strain CLA4, hits give low values 1.02 | S. cerevisiae deletion strains, locus YNL307C, strain MCK1, hits give low values 0.995 | S. cerevisiae deletion strains, locus YNL322C, strain KRE1 (second series), hits give low values 0.963 | S. cerevisiae deletion strains, locus YNR049C, strain mso1, hits give low values 0.98 | S. cerevisiae deletion strains, locus YNR052C, strain pop2, hits give low values 1.02 | S. cerevisiae deletion strains, locus YOL006C, strain TOP1, hits give low values 1.01 | S. cerevisiae deletion strains, locus YOL012C, strain htz1 1.85 | S. cerevisiae deletion strains, locus YOL147C, strain pex11, hits give low values 1.01 | S. cerevisiae deletion strains, locus YOR001W, strain rrp6, hits give low values 0.946 | S. cerevisiae deletion strains, locus YOR061W, strain CKA2, hits give low values 1.01 | S. cerevisiae deletion strains, locus YOR069W, strain VPS5, hits give low values 1.01 | S. cerevisiae deletion strains, locus YOR070C, strain gyp1, hits give low values 0.99 | S. cerevisiae deletion strains, locus YOR080W, strain dia2, hits give low values 0.94 | S. cerevisiae deletion strains, locus YOR083W, strain WHI5, hits give low values 0.959 | S. cerevisiae deletion strains, locus YOR106W, strain vam3, hits give low values 0.928 | S. cerevisiae deletion strains, locus YOR136W, strain idh2, hits give low values 1 | S. cerevisiae deletion strains, locus YOR144C, strain elg1, hits give low values 0.997 | S. cerevisiae deletion strains, locus YOR184W, strain ser1, hits give low values 0.99 | S. cerevisiae deletion strains, locus YOR231W, strain MKK1, hits give low values 1.01 | S. cerevisiae deletion strains, locus YOR265W, strain rbl2, hits give low values 0.974 | S. cerevisiae deletion strains, locus YOR270C, strain vph1, hits give low values 1 | S. cerevisiae deletion strains, locus YOR290C, strain snf2, hits give low values 1.01 | S. cerevisiae deletion strains, locus YOR316C, strain cot1, hits give low values 1 | S. cerevisiae deletion strains, locus YPL051W, strain arl3, hits give low values 1.01 | S. cerevisiae deletion strains, locus YPL078C, strain atp4, hits give low values 0.935 | S. cerevisiae deletion strains, locus YPL106C, strain sse1, hits give low values 0.966 | S. cerevisiae deletion strains, locus YPL240C, strain hsp82, hits give low values 0.976 | S. cerevisiae deletion strains, locus YPL256C, strain CLN2, hits give low values 0.985 | S. cerevisiae deletion strains, locus YPR119W, strain clb2, hits give low values 0.993 | S. cerevisiae deletion strains, locus YPR141C, strain kar3, hits give low values 0.994 | S. cerevisiae deletion strains, locus YPR163C, strain tif3, hits give low values 0.995 | S. cerevisiae deletion strains, locus YPR167C, strain met16, hits give low values 0.997 | S. cerevisiae deletion strains, strain wtn01, hits give low values 1 | S. cerevisiae strains, strain wild type, hits give low values 1.01

From PubChem BioAssay AID1159580 (chemical genetic matrix, 2015)
